A selection: hits, their analogues and other compounds. The true share with any hit is near 0.24%.
mcGAS lum = mouse cGAS inhibition by luminescence; Q8C6L5; recombinant cGAS, Kinase-Glo ATP depletion luminescence; inhibition, % at 12.5 µM; hit rate 0.15% among 160,000; AID 1259399
NPYLR7 ag = mosquito NPYLR7 agonism; hit rate 0.15% among 270,000; HEK293T NPYLR7/Galpha15, GCaMP6s calcium fluorescence; activation, % at 10 µM; AID 1259423; in the data active means activation above about 40%
hcGAS inh = blocks human cGAS activity; recombinant h-cGAS, ATP depletion, Kinase-Glo luminescence; inhibition, % at 12.5 µM; Q8N884; hit rate 0.081% among 290,000
Target sequence (Q8N884 whole entry, looked up): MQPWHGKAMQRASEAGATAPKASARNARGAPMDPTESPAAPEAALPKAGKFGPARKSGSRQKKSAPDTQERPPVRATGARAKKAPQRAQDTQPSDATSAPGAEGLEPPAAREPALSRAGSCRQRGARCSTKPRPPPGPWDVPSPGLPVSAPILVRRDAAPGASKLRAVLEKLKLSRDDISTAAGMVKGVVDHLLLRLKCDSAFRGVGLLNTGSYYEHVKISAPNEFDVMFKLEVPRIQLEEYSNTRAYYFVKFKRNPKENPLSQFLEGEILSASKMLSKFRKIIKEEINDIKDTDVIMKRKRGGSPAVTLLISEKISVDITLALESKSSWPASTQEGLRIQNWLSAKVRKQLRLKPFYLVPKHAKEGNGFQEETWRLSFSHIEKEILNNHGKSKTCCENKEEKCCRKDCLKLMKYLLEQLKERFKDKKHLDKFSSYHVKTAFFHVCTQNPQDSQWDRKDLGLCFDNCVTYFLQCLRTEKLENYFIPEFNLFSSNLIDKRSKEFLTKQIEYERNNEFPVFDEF
Of the large screens only hits and unclear results are named; the others gave an inactive call; ! = not confirmed by another sample. Unless noted, no stated cut-off is given here; in the data, active means inhibition above about 40%; inactive means the rest.

CC1C(=O)N(c2ccc(F)cc2F)CCN1C(=O)c1cccc(F)c1 (configuration not stated)	mcGAS lum 72
COc1cc(NC(=O)N2CC(=O)N3CCc4c(F)cccc4C3C2)cc(OC)c1OC (configuration not stated)	NPYLR7 ag 43.2
CCOc1ccccc1NC(=O)N1CC(=O)N2CCc3c(F)cccc3C2C1 (configuration not stated)	none
O=S(=O)(Nc1nc2n(n1)C(c1ccccc1)CC(c1ccccc1)=N2)c1ccccc1 (configuration not stated)	none
C=CCCC(O)(CCC=C)c1ccc(CN(Cc2ccc(C)o2)CC2CCCO2)o1 (configuration not stated)	none
CCOC(=O)C1CCN(c2cc(C)nn3cnnc23)CC1	none
CC(C)S(=O)(=O)Oc1ccc(CN(C(=O)c2cccc(F)c2)C2CC2)cc1	none
CCOC(=O)CN1C(=O)SC(=Cc2ccc(Br)o2)C1=O	none
Nc1ccc(O)c(C(=O)O)c1	none (no result: mcGAS lum)
CC(=O)C1=C(C)Nc2ncnn2C1c1ccco1 (configuration not stated)	none (no result: mcGAS lum)
CCOc1ccc2nc3cc(N)ccc3c(N)c2c1	NPYLR7 ag 72, hcGAS inh 99 (no result: mcGAS lum)
O=C(NCc1ccccc1-n1cncn1)c1n[nH]c2c1CCC2	none
OC(c1ccccc1)=c1ccc2cccc3ncnc1c23	none (no result: mcGAS lum)
CCc1c(C)nc2c(-c3ccccc3)c(C)[nH]n2c1=O	none (no result: mcGAS lum)
Cc1cc(C)c(C)c(OCCCNC(=O)N2CCN(S(=O)(=O)c3ccccc3[N+](=O)[O-])CC2)c1	none
Cc1cc(N)c2ccccc2[n+]1CCCCCCCCCC[n+]1c(C)cc(N)c2ccccc21	hcGAS inh 91!
CC(C)OC(=O)C(C(=O)C(F)(F)F)c1cc(NS(=O)(=O)c2ccc(Cl)cc2)ccc1O (configuration not stated)	NPYLR7 ag 44 (no result: mcGAS lum)
CCN(CC)c1ccc(/C=C2/SC(=S)N(CC(=O)O)C2=O)cc1	NPYLR7 ag 42
COc1ccc2nc(-c3ccc(C)c(NC(=O)c4ccccc4)c3)cn2n1	none
COc1ccc(NC(=O)CN2C(=O)c3ccccc3NC23CCN(C)CC3)cn1	NPYLR7 ag 49 (no result: mcGAS lum)
Cc1cc(C(=O)NC2CCN(C(=O)Nc3ccccc3)CC2)n[nH]1	none (no result: mcGAS lum)
CCCCNC(=O)CCCCCNC(N)=O	NPYLR7 ag 55 (no result: mcGAS lum)
O=C(NN1C(=O)C2C3C=CC(C4CC34)C2C1=O)c1cccc(Cl)c1 (configuration not stated)	mcGAS lum 85
CC1CCN(c2ccc(NC(=O)Nc3cccc(F)c3)cc2C(=O)NC(C)c2ccccc2)CC1 (configuration not stated)	none
O=c1oc2cc(O)ccc2cc1-c1nnc(-c2ccccc2)o1	none
COc1cccc2c1C(=O)c1c(O)c3c(c(O)c1C2=O)C[C@@](O)(C(=O)CO)C[C@@H]3O[C@H]1C[C@H](N)[C@H](O)[C@H](C)O1	hcGAS inh 58.3 (no result: mcGAS lum)
O=C(CC1SC(=O)NC1=O)Oc1ccc(/C=C2\SC(=O)NC2=S)cc1 (configuration not stated)	NPYLR7 ag 158, hcGAS inh 44 (no result: mcGAS lum)
COc1ccc2c(c1)OCC(C=C(C#N)S(=O)(=O)c1ccc(Br)cc1)=C2	NPYLR7 ag 93.1 (no result: mcGAS lum)
Cc1ccc(C(=O)N2CCC3(CC2)CC(=O)c2ccc(N4CCCC4)cc2O3)s1	none (no result: mcGAS lum)
CCNc1ccc(OC)nc1	NPYLR7 ag 55.0 (no result: mcGAS lum)
CCCNC(=O)N(CCOC)Cc1nccn1Cc1cc(C)ccc1C	none
Oc1oc(-c2ccccc2Br)nc1C=Nc1ccccc1	NPYLR7 ag 65 (no result: mcGAS lum)
O=C(CNC(=O)c1ccc(F)c(F)c1)Nc1ccnc2ccnn12	none (no result: mcGAS lum)
O=C(NC1CC1c1ccccc1)C1(c2ccc(Cl)cc2Cl)CCOCC1 (configuration not stated)	none (no result: mcGAS lum)
NCCc1ccc(O)c(O)c1	none
O=[N+]([O-])c1cc(C(F)(F)F)cc([N+](=O)[O-])c1N1CCCC(C(F)(F)F)C1 (configuration not stated)	none (no result: mcGAS lum)
CCCS(=O)(=O)N1CCN=C1SCc1cc(C)ccc1C	none
CC(C)NC(=O)C(C#N)=Cc1ccc(Cl)cc1Cl	none
CN1C(=CC=C2C(=O)CC(C)(C)CC2=O)C(C)(C)c2ccccc21	NPYLR7 ag 298 (no result: mcGAS lum)
Cn1c(=O)[nH]c(=O)c2c1nc(NC1CCCCC1)n2Cc1ccccc1Cl	none (no result: mcGAS lum)
COc1ccc2c(c1)OC/C(=C\c1ccc(OC)c(O)c1)C2=O	mcGAS lum 46 (no result: NPYLR7 ag)
COc1ccc(-c2csc(NC(=O)CN3CC(C)CC(C)C3)n2)c(OC)c1 (configuration not stated)	none (no result: mcGAS lum)
N#CC1C(=N)Oc2cc(N)ccc2C1c1ccccc1I (configuration not stated)	none (no result: mcGAS lum)
O=[N+]([O-])c1ccc(SCc2csc(Cc3ccc(Cl)c(Cl)c3)n2)nc1	none
COCCN(Cc1ccc(OS(C)(=O)=O)cc1)C(=O)NC1CCCCC1	none
CNC(=O)NC(=O)CCN1CC(c2ccccc2Cl)c2c([nH]c3ccccc23)C1C (configuration not stated)	NPYLR7 ag 41 (no result: mcGAS lum)
O=C(Nc1cccc(C(=O)Nc2ccc(S(=O)(=O)O)c3cc(S(=O)(=O)O)cc(S(=O)(=O)O)c23)c1)Nc1cccc(C(=O)Nc2ccc(S(=O)(=O)O)c3cc(S(=O)(=O)O)cc(S(=O)(=O)O)c23)c1	mcGAS lum 86
Cc1ccc(C2=NN(C(=O)CN3CCCC3)C(c3ccccc3F)C2)cc1 (configuration not stated)	none
CCOc1nc(-c2cccc(F)c2)n(-c2ccc(NC(=O)Nc3cccc(Cl)c3)cc2)n1	none
COc1cc([N+](=O)[O-])ccc1-c1ccc(/C=C2/NC(=S)NC2=O)o1	none
COC(=O)c1sc(N)c(C(=O)OC)c1Cn1cc(C(F)(F)F)cc(Cl)c1=O	hcGAS inh 54
Cc1ccc(C(=O)Nc2ccc(NC(=O)C(C)C)cc2)o1	none (no result: mcGAS lum)
COc1ccc2nc(NC(=O)/C=C/c3ccc(Br)cc3)sc2c1	none
Cc1onc(-c2ccccc2)c1C(=O)NCCc1cccc(Cl)c1	none (no result: mcGAS lum)
COc1ccccc1C1CC(c2cccc(F)c2)=NN1C(=O)CN1CCC2(CC1)OCCO2 (configuration not stated)	none
Cc1ccc(C2=NN(C(=O)CN3CCN(C)CC3)C(c3ccccc3Cl)C2)cc1 (configuration not stated)	NPYLR7 ag 45
COc1cc2c(C#N)c(N(CCO)CCO)nc(N)c2c(N)n1	hcGAS inh 56.3
CC(C)OC(=O)C(C(=O)C(F)(F)F)c1cc(NS(=O)(=O)c2ccccc2)ccc1O (configuration not stated)	none (no result: mcGAS lum)
CCOc1ccc(C2=NC(=Cc3cc(OC)c4c(c3)OCCO4)C(=O)O2)cc1OCC	none (no result: mcGAS lum)
COc1cccc(S(=O)(=O)CCN2CC(C)OCC2C)c1 (configuration not stated)	none (no result: mcGAS lum)
CCn1ncnc1C(C)NC(=O)c1occc1C (configuration not stated)	none (no result: mcGAS lum)
Cc1cccc[n+]1CC(=O)c1cc2ccccc2oc1=O	none
CC(C)CC(NC(=O)C(=O)Nc1cccc(C#N)c1)c1ccccc1 (configuration not stated)	none (no result: mcGAS lum)
CC(C)C(NC(=O)c1cccc(F)c1)c1ccc2c(c1)OCCCO2 (configuration not stated)	none (no result: mcGAS lum)
COc1cc(C=C2N=C(c3ccc4c(c3)OCO4)OC2=O)cc2c1OCCO2	NPYLR7 ag 97.5 (no result: mcGAS lum)
Cc1cccc(C)c1NC(=O)N1CCC2(CC1)C(=O)N(CC(=O)Nc1cccc(Cl)c1)CN2c1ccccc1	none

Screens: PubChem, Fisher Drug Discovery Resource Center
